# Reference: PubChem BioAssay AID556 (SRMLSC, 2006)
# In all, about 65,000 compounds went through this assay and about 320 (0.49%) were called active.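 The calls were made as follows: active = the 320 compounds with the highest percent inhibition in the single-dose primary screen, excluding strongly autofluorescent ones (cut at about 32% in these data); inactive = the rest, inconclusive results apart.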 For the sample, actives were picked, then their nearest neighbours and some compounds at random.
# Tested on: diphosphomevalonate decarboxylase (Streptococcus pneumoniae D39)
# Assay: S. pneumoniae DPM-DC inhibitors, primary screen, biochemical, PK/LDH-coupled NADH fluorescence (AID 556);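 as to inhibition: kinetic rate of NADH fluorescence loss reporting ADP formed by the decarboxylase; 0% = full reaction rate with carrier and 100% = no-substrate background rate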
# Conditions: purified DPM-DC, at 10 µM
# [1] = stronger effect = higher value unless noted
# [2] = measured here: pilot screen trials, stronger effect = higher value
structure (smiles),measurement,setting,value
C=CCNC(=O)c1ccc(C)c(Br)c1,inhibition,[1],inactive
CCN(CC)CCNC(=O)C1c2ccccc2C(=O)N(C)C1c1cn(C)c2ccccc12 (stereo not drawn),inhibition,[1],inactive
COc1ccccc1CNCc1cccs1,inhibition,[1],inactive
COC(=O)c1cc(C(=O)CSc2nc(C)cc(C)n2)ccc1O,inhibition,[1],inactive
CCOC(=O)Cc1csc(NC(=O)CN(C)S(=O)(=O)c2ccc3c(c2)CCC(=O)N3)n1,inhibition,[1],"0% [measured here: pilot screen trials, stronger effect = higher value]"
same,outcome,[1],inactive
COc1ccc(OC)c(CNC(=O)CCc2nc(-c3cccs3)no2)c1,inhibition,[1],inactive
Cc1nnc(SCCCn2c(N3CCCCC3)nc3c2c(=O)[nH]c(=O)n3C)s1,inhibition,[1],"1% [measured here: pilot screen trials, stronger effect = higher value]"
same,outcome,[1],inactive
Cc1ccc(C(=O)OCC(=O)NCc2ccc3c(c2)OCO3)s1,inhibition,[1],14% (inactive)
C=CCn1c(=O)c2ccccc2n2c(SCC(=O)N3CCCc4ccccc43)nnc12,inhibition,[1],inactive
CCCn1cc(SCC(N)=O)c2ccccc21,inhibition,[1],"0% [measured here: pilot screen trials, stronger effect = higher value]"
same,outcome,[1],inactive
CCCn1c(=O)c2ccccc2n2c(SCC(=O)/C(C#N)=C(\C)N)nnc12,inhibition,[1],34% (active)
COC(=O)c1ccccc1NC(=O)CN(Cc1ccccc1)S(C)(=O)=O,inhibition,[1],5% (inactive)
CC(=O)c1ccc(N2C(=NC(=O)C(C)C)SC3CS(=O)(=O)CC32)cc1 (stereo not drawn),inhibition,[1],14% (inactive)
CCOCCN(C=O)c1cccc(OC)c1,inhibition,[1],inactive
COc1ccc(-c2ccnc(SCC(=O)N3CCOCC3)n2)cc1,inhibition,[1],inactive
COc1cc(NS(=O)(=O)c2ccc(NC(C)=O)cc2)cc(OC)c1,inhibition,[1],inactive
CCC(=O)Nc1sc(C(=O)N2CCCCC2)c(C)c1C#N,inhibition,[1],inactive
O=C(CNC(=O)c1ccco1)OCC(=O)c1ccccc1,inhibition,[1],14% (inactive)
Cc1ccc2nc(NC(=O)C3CCN(S(=O)(=O)c4ccc5c(c4)oc(=O)n5C)CC3)sc2c1,inhibition,[1],inactive
CCS(=O)(=O)n1nc(-c2ccc(OC)cc2)nc1SC,inhibition,[1],inactive
Cn1c(SCC(=O)N2CCOCC2)nnc1-c1ccc(NC(=O)c2ccccc2F)cc1,inhibition,[1],100% (active)
Cn1c(SCC(=O)Nc2cccc(O)c2)nnc1-c1ccc(S(=O)(=O)N2CCOCC2)cc1,inhibition,[1],inactive
Cc1ccccc1C(=O)Nc1cccc(-c2nnc(SCC(=O)O)n2C)c1,inhibition,[1],3% (inactive)
O=C1OC(NC(=O)c2ccccc2)C(N2CCOCC2)=C1Cl (stereo not drawn),inhibition,[1],9% (inactive)
CCOc1ccc(-n2c(SC(C)C(=O)OC)nc3c(c2=O)SCC3)cc1 (stereo not drawn),inhibition,[1],1% (inactive)
O=C(NCc1ccccn1)c1cnc2sccn2c1=O,inhibition,[1],27% (inactive)
CC(C)Cc1cc(C(=O)Nc2cc(Br)ccc2O)no1,inhibition,[1],inactive
CCCC(C)n1[nH]c(=O)c2c(C)cc(C)nc21 (stereo not drawn),inhibition,[1],inactive
Cc1nnc(SCC(=O)N(C(C)C)C(C)C)nc1C,inhibition,stronger effect = higher value,4% (inactive)
same,inhibition,[2],0%
CC(C)(C)c1ccc(NC(=O)NCc2ccco2)cc1,inhibition,[1],inactive
CCCn1c(SCC(=O)c2ccc3c(c2)OCCO3)nnc1C(C)C,inhibition,[1],4% (inactive)
CS(=O)(=O)N1CCN(C(=O)Cc2ccccc2)CC1,inhibition,[1],inactive
CC1(C)Cc2cccc(OCC(=O)Nc3nccs3)c2O1,inhibition,[1],inactive
CCOC(=O)C1CCCN(C(=O)c2sc3nc(C)nc(N4CCOCC4)c3c2C)C1 (stereo not drawn),inhibition,[1],inactive
O=C(CN1CCN(c2ccccn2)CC1)NCc1cccs1,inhibition,[1],inactive
CC(C)COC(=O)C1C2C=CC3(CN(C(C)c4ccc(Br)cc4)C(=O)C13)O2 (stereo not drawn),inhibition,stronger effect = higher value,22% (inactive)
same,inhibition,[2],0%
CCOC(=O)N1CCC(O)(c2cc(C)c(C)cc2C)CC1,inhibition,[1],"0.5% [measured here: pilot screen trials, stronger effect = higher value]"
same,outcome,[1],inactive
O=C(C1=C(O)C(=O)N(c2ncccn2)C1c1cccs1)c1ccco1 (stereo not drawn),inhibition,[1],1% (inactive)
Cc1[nH]c2ccc(S(N)(=O)=O)cc2c1C,inhibition,[1],inactive
CCN(CC)c1ccc(C(=O)OCC(=O)c2ccco2)cc1,inhibition,[1],inactive
Cc1ccc(S(=O)(=O)N2CC(=O)Nc3ccccc32)cc1C,inhibition,[1],inactive
Cc1nc(NC(=O)C23CCC(C)(C(=O)O2)C3(C)C)sc1C (stereo not drawn),inhibition,stronger effect = higher value,6% (inactive)
same,inhibition,[2],2%
Cc1noc(C)c1C(=O)OCC(=O)/C=C1\N(C)c2ccccc2C1(C)C,inhibition,[1],inactive
CCOC(=O)CN1CC23C=CC(O2)C(C(=O)Nc2ccc(F)cc2)C3C1=O (stereo not drawn),inhibition,[1],inactive
CCOCCOC(=O)C1=C(C)N(C)C(=O)NC1c1ccccc1F (stereo not drawn),inhibition,[1],inactive
Cc1c(C(=O)NCCN2CCOCC2)sc2nc(-c3ccc(F)cc3)cn12,inhibition,[1],9% (inactive)
Cc1c(C(=O)NCC2CCCO2)sc2nc(-c3ccccc3)cn12 (stereo not drawn),inhibition,[1],35% (active)
Cc1c(C(=O)N2CC(C)OC(C)C2)sc2nc(-c3ccccc3)cn12 (stereo not drawn),inhibition,[1],inactive
C=CCn1c(C2CC(=O)N(c3ccc(C)cc3)C2)nc2ccccc21 (stereo not drawn),inhibition,[1],inactive
O=C(CSc1nc2cc3c(cc2c(=O)n1CCC1=CCCCC1)OCO3)NCc1ccco1,inhibition,[1],inactive
CCNS(=O)(=O)c1ccc(NC(=O)Nc2cccc(C(F)(F)F)c2)cc1,inhibition,[1],inactive
CCCCOc1ccc(C(C)(O)CCN2CCOCC2)cc1 (stereo not drawn),inhibition,[1],inactive
CC1(C)Oc2ccc(C(=O)N3CCOCC3)cc2N(CC(=O)Nc2ccccc2)C1=O,inhibition,[1],inactive
CCCCNc1nc2ccccc2nc1NS(=O)(=O)c1cccs1,inhibition,[1],2% (inactive)
Cc1ccc(CN2C(=O)CCC2C(=O)NCCCN2CCCCC2C)cc1 (stereo not drawn),inhibition,[1],inactive
Cn1c(SCc2nc3ccccc3s2)nnc1-c1ccc2c(c1)OCO2,inhibition,[1],inactive
Cc1cccc(N2CCN(C(=O)C3CCN(S(=O)(=O)c4cnc[nH]4)CC3)CC2)c1C,inhibition,[1],inactive
CCCCCCOC(=O)NCC(O)c1ccccc1 (stereo not drawn),inhibition,[1],inactive
Cc1nc(NCCN)c(C#N)c2c1COC(C)(C)C2,inhibition,[1],32% (active)
Cc1nc(NCc2ccccc2)c(C(N)=O)c2c1COC(C)(C)C2,inhibition,[1],24% (inactive)
Cc1cc(C)c(S(=O)(=O)NCCCN2CCOCC2)cc1Br,inhibition,[1],inactive
Cn1c(=O)c(=O)n(C)c2cc(S(=O)(=O)NCCc3ccccc3)ccc21,inhibition,[1],inactive
Cc1ccc(S(=O)(=O)NCCN2CCOCC2)cc1C,inhibition,stronger effect = higher value,80% (active)
same,inhibition,[2],0%
COCCNC(=O)CN1C(=O)CSc2ncccc21,inhibition,[1],"0% [measured here: pilot screen trials, stronger effect = higher value]"
same,outcome,[1],inactive
